Out of some 5,500 compounds screened, about 2,000 (36%) were called active. Roughly 18% stayed inconclusive and do not appear here. No stated cut-off is given here; in the data, active means normalized growth mostly below about 0.91 (no sharp cut-off); inconclusive means no clear call, values can overlap the other calls; inactive means mostly above about 0.92. This is one part of the list.
Assay: chemical genetic growth profiling, strain panel (AID 1159580);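 further: tested at 20 µM; growth read once vehicle control cultures reached saturation at 30 °C; 1 = growth at the plate median or of vehicle wells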
Conditions: growth OD

Measured: normalized growth

O=[N+]([O-])c1ccc(O)c([N+](=O)[O-])c1
active: S. cerevisiae deletion strains, locus YKL009W, strain mrt4, stronger effect = lower value 0.249 | S. cerevisiae deletion strains, locus YKL068W, stronger effect = lower value 0.354 | S. cerevisiae deletion strains, locus YKL085W, strain MDH1 (second series), stronger effect = lower value 0.192 | S. cerevisiae deletion strains, locus YKL085W, strain MDH1, stronger effect = lower value 0.192 | S. cerevisiae deletion strains, locus YKL160W, strain elf1, stronger effect = lower value 0.87 | S. cerevisiae deletion strains, locus YKL190W, strain CNB1, stronger effect = lower value 0.795 | S. cerevisiae deletion strains, locus YKR001C, strain vps1, stronger effect = lower value 0.691 | S. cerevisiae deletion strains, locus YKR026C, strain gcn3, stronger effect = lower value 0.77 | S. cerevisiae deletion strains, locus YKR091W, strain srl3, stronger effect = lower value 0.808 | S. cerevisiae deletion strains, locus YLL001W, strain dnm1, stronger effect = lower value 0.793 | S. cerevisiae deletion strains, locus YLL026W, stronger effect = lower value 0.816 | S. cerevisiae deletion strains, locus YLL041C, strain sdh2, stronger effect = lower value 0.82 | S. cerevisiae deletion strains, locus YLR027C, strain aat2, stronger effect = lower value 0.819 | S. cerevisiae deletion strains, locus YLR058C, strain SHM2, stronger effect = lower value 0.802 | S. cerevisiae deletion strains, locus YLR102C, strain apc9, stronger effect = lower value 0.691 | S. cerevisiae deletion strains, locus YLR113W, strain HOG1, stronger effect = lower value 0.214 | S. cerevisiae deletion strains, locus YLR221C, strain rsa3, stronger effect = lower value 0.786 | S. cerevisiae deletion strains, locus YLR258W, strain gsy2, stronger effect = lower value 0.843 | S. cerevisiae deletion strains, locus YLR262C, strain YPT6 (second series), stronger effect = lower value 0.833 | S. cerevisiae deletion strains, locus YLR268W, strain sec22, stronger effect = lower value 0.736 | S. cerevisiae deletion strains, locus YLR320W, strain mms22, stronger effect = lower value 0.807 | S. cerevisiae deletion strains, locus YLR330W, strain CHS5, stronger effect = lower value 0.733 | S. cerevisiae deletion strains, locus YLR342W, strain FKS1, stronger effect = lower value 0.855 | S. cerevisiae deletion strains, locus YLR370C, strain arc18, stronger effect = lower value 0.814 | S. cerevisiae deletion strains, locus YLR371W, strain rom2, stronger effect = lower value 0.718 | S. cerevisiae deletion strains, locus YLR384C, strain iki3, stronger effect = lower value 0.798 | S. cerevisiae deletion strains, locus YLR418C, strain cdc73, stronger effect = lower value 0.661 | S. cerevisiae deletion strains, locus YML016C, strain PPZ1, stronger effect = lower value 0.79 | S. cerevisiae deletion strains, locus YML032C, strain rad52, stronger effect = lower value 0.697 | S. cerevisiae deletion strains, locus YML120C, strain ndi1, stronger effect = lower value 0.781 | S. cerevisiae deletion strains, locus YML124C, strain tub3, stronger effect = lower value 0.701 | S. cerevisiae deletion strains, locus YMR058W, strain fet3, stronger effect = lower value 0.793 | S. cerevisiae deletion strains, locus YMR078C, strain ctf18, stronger effect = lower value 0.68 | S. cerevisiae deletion strains, locus YMR129W, stronger effect = lower value 0.77 | S. cerevisiae deletion strains, locus YMR205C, strain PFK2, stronger effect = lower value 0.852 | S. cerevisiae deletion strains, locus YMR223W, strain ubp8, stronger effect = lower value 0.776 | S. cerevisiae deletion strains, locus YMR231W, strain pep5, stronger effect = lower value 0.761 | S. cerevisiae deletion strains, locus YMR263W, strain SAP30, stronger effect = lower value 0.783 | S. cerevisiae deletion strains, locus YNL067W, strain RPL9B, stronger effect = lower value 0.779 | S. cerevisiae deletion strains, locus YNL071W, strain lat1, stronger effect = lower value 0.826 | S. cerevisiae deletion strains, locus YNL128W, strain TEP1, stronger effect = lower value 0.842 | S. cerevisiae deletion strains, locus YNL153C, strain GIM3, stronger effect = lower value 0.786 | S. cerevisiae deletion strains, locus YNL183C, strain NPR1, stronger effect = lower value 0.179 | S. cerevisiae deletion strains, locus YNL209W, strain ssb2, stronger effect = lower value 0.829 | S. cerevisiae deletion strains, locus YNL233W, strain BNI4, stronger effect = lower value 0.75 | S. cerevisiae deletion strains, locus YNL250W, strain rad50, stronger effect = lower value 0.265 | S. cerevisiae deletion strains, locus YNL271C, strain bni1, stronger effect = lower value 0.31 | S. cerevisiae deletion strains, locus YNL298W, strain CLA4, stronger effect = lower value 0.251 | S. cerevisiae deletion strains, locus YNL307C, strain MCK1, stronger effect = lower value 0.635 | S. cerevisiae deletion strains, locus YNL322C, strain KRE1 (second series), stronger effect = lower value 0.651 | S. cerevisiae deletion strains, locus YNL322C, strain KRE1, stronger effect = lower value 0.798 | S. cerevisiae deletion strains, locus YNR049C, strain mso1, stronger effect = lower value 0.779 | S. cerevisiae deletion strains, locus YNR052C, strain pop2, stronger effect = lower value 0.728 | S. cerevisiae deletion strains, locus YOL147C, strain pex11, stronger effect = lower value 0.693 | S. cerevisiae deletion strains, locus YOR001W, strain rrp6, stronger effect = lower value 0.841 | S. cerevisiae deletion strains, locus YOR061W, strain CKA2, stronger effect = lower value 0.819 | S. cerevisiae deletion strains, locus YOR069W, strain VPS5, stronger effect = lower value 0.759 | S. cerevisiae deletion strains, locus YOR070C, strain gyp1, stronger effect = lower value 0.836 | S. cerevisiae deletion strains, locus YOR080W, strain dia2, stronger effect = lower value 0.812 | S. cerevisiae deletion strains, locus YOR083W, strain WHI5, stronger effect = lower value 0.831 | S. cerevisiae deletion strains, locus YOR136W, strain idh2, stronger effect = lower value 0.845 | S. cerevisiae deletion strains, locus YOR144C, strain elg1, stronger effect = lower value 0.709 | S. cerevisiae deletion strains, locus YOR184W, strain ser1, stronger effect = lower value 0.799 | S. cerevisiae deletion strains, locus YOR231W, strain MKK1, stronger effect = lower value 0.266 | S. cerevisiae deletion strains, locus YOR265W, strain rbl2, stronger effect = lower value 0.832 | S. cerevisiae deletion strains, locus YOR290C, strain snf2, stronger effect = lower value 0.826 | S. cerevisiae deletion strains, locus YOR316C, strain cot1, stronger effect = lower value 0.726 | S. cerevisiae deletion strains, locus YPL051W, strain arl3, stronger effect = lower value 0.843 | S. cerevisiae deletion strains, locus YPL055C, strain LGE1, stronger effect = lower value 0.753 | S. cerevisiae deletion strains, locus YPL078C, strain atp4, stronger effect = lower value 0.737 | S. cerevisiae deletion strains, locus YPL106C, strain sse1, stronger effect = lower value 0.736 | S. cerevisiae deletion strains, locus YPL240C, strain hsp82, stronger effect = lower value 0.813 | S. cerevisiae deletion strains, locus YPL241C, strain CIN2, stronger effect = lower value 0.812 | S. cerevisiae deletion strains, locus YPL256C, strain CLN2, stronger effect = lower value 0.256 | S. cerevisiae deletion strains, locus YPR119W, strain clb2, stronger effect = lower value 0.697 | S. cerevisiae deletion strains, locus YPR141C, strain kar3, stronger effect = lower value 0.309 | S. cerevisiae deletion strains, locus YPR163C, strain tif3, stronger effect = lower value 0.656 | S. cerevisiae deletion strains, locus YPR167C, strain met16, stronger effect = lower value 0.719 | S. cerevisiae deletion strains, strain wtn01, stronger effect = lower value 0.755 | S. cerevisiae strains, strain wild type, stronger effect = lower value 0.799
inactive: S. cerevisiae deletion strains, locus YLR039C, strain RIC1, stronger effect = lower value 0.841 | S. cerevisiae deletion strains, locus YLR262C, strain YPT6, stronger effect = lower value 0.932 | S. cerevisiae deletion strains, locus YLR342W, strain FKS1 (second series), stronger effect = lower value 0.851 | S. cerevisiae deletion strains, locus YLR357W, strain rsc2, stronger effect = lower value 0.855 | S. cerevisiae deletion strains, locus YMR125W, strain sto1, stronger effect = lower value 0.898 | S. cerevisiae deletion strains, locus YMR307W, strain GAS1, stronger effect = lower value 0.819 | S. cerevisiae deletion strains, locus YNL248C, strain rpa49, stronger effect = lower value 0.937 | S. cerevisiae deletion strains, locus YOL006C, strain TOP1, stronger effect = lower value 0.9 | S. cerevisiae deletion strains, locus YOL012C, strain htz1 0.683 | S. cerevisiae deletion strains, locus YOR106W, strain vam3, stronger effect = lower value 0.87 | S. cerevisiae deletion strains, locus YOR270C, strain vph1, stronger effect = lower value 0.901
